Assay results reported in PMC7862700, “An all-to-all approach to the identification of sequence-specific readers for epigenetic DNA modifications on cytosine”.

Legend:
Experiment in all cases: DAPPL (digital affinity profiling via proximity ligation, sequencing); 10 mM Tris-HCl pH 7.5, 50 mM NaCl, 1 mM DTT, 4% glycerol, room temperature, 30 min; GST-TFs on glutathione beads, 16-mer random dsDNA library, 0.1% formaldehyde crosslink after washing; high values mean tight binding
FEV = target: T1, FEV (Homo sapiens, UniProt Q99581 1-238); settings: protein: recombinant; tags: N-terminal GST; dsDNA, one strand shown
T1 sequence: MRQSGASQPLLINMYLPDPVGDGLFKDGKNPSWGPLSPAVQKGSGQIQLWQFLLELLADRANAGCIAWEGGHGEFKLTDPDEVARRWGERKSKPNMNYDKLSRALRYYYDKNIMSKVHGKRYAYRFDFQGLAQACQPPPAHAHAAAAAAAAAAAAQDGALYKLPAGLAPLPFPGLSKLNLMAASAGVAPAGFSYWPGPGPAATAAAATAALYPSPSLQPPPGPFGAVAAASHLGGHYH
In short: (§1)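 GST fusions of human transcription factors were expressed in yeast and captured with glutathione beads. Once given DNA barcodes and pooled alongside a tag-only sample, they were incubated for 30 min at room temperature with 200 nmole of a random double-stranded 16-mer DNA library in Tris/NaCl/DTT/glycerol buffer, then washed, crosslinked (0.1% formaldehyde), proximity-ligated, PCR-amplified and sequenced on an Illumina NextSeq500. The binding signal of each hexamer is its read frequency for a factor divided by its frequency for the tag-only sample.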

ETV5 = ETV5 (Homo sapiens, UniProt P41161 1-510); settings: protein: recombinant; tags: N-terminal GST; dsDNA, one strand shown
Sequence of ETV5 (P41161 whole entry): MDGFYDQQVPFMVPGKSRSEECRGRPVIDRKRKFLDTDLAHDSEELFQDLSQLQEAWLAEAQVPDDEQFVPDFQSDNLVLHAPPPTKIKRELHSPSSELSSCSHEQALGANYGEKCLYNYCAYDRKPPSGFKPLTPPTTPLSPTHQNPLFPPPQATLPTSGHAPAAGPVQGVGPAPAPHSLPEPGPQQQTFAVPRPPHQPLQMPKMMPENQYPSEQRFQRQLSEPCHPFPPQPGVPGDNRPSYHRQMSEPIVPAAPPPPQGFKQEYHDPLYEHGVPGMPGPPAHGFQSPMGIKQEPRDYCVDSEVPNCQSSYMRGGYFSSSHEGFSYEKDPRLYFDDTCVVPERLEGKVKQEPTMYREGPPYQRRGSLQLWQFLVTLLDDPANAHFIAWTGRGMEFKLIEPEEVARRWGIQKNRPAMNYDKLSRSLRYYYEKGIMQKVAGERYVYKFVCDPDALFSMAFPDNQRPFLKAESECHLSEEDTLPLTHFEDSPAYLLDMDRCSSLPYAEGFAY
In short: as §1

HSF1 = HSF1 (Homo sapiens, UniProt Q00613 1-529); settings: protein: recombinant; tags: N-terminal GST; chain copies: 3; dsDNA, one strand shown
Sequence of HSF1 (Q00613 whole entry): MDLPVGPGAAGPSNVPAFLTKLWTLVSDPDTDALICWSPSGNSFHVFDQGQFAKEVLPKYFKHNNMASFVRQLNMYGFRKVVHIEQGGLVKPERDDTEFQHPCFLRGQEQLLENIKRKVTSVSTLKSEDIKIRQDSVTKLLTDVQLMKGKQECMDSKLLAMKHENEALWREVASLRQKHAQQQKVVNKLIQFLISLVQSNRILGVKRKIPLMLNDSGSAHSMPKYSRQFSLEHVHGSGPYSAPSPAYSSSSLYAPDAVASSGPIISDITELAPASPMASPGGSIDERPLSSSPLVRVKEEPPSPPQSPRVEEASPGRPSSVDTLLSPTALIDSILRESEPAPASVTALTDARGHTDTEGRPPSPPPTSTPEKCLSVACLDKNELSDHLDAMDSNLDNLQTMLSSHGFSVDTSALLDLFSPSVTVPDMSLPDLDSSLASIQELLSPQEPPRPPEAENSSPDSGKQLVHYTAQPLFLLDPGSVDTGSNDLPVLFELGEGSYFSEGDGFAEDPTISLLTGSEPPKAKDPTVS
In short: as §1

SPIC = target: T2, SPIC (Homo sapiens, UniProt Q8N5J4 1-248); settings: protein: recombinant; tags: N-terminal GST; dsDNA, one strand shown
T2 sequence: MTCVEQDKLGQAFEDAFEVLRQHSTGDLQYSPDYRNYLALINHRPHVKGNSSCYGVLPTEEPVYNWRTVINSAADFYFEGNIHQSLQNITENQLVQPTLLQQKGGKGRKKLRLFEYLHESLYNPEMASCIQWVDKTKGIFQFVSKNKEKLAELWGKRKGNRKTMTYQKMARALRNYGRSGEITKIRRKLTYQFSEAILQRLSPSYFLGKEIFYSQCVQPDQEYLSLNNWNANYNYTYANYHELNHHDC
In short: as §1

ELF4 = ELF4 (Homo sapiens, UniProt Q99607 1-663); settings: protein: recombinant; tags: N-terminal GST; dsDNA, one strand shown
Sequence of ELF4 (Q99607 whole entry): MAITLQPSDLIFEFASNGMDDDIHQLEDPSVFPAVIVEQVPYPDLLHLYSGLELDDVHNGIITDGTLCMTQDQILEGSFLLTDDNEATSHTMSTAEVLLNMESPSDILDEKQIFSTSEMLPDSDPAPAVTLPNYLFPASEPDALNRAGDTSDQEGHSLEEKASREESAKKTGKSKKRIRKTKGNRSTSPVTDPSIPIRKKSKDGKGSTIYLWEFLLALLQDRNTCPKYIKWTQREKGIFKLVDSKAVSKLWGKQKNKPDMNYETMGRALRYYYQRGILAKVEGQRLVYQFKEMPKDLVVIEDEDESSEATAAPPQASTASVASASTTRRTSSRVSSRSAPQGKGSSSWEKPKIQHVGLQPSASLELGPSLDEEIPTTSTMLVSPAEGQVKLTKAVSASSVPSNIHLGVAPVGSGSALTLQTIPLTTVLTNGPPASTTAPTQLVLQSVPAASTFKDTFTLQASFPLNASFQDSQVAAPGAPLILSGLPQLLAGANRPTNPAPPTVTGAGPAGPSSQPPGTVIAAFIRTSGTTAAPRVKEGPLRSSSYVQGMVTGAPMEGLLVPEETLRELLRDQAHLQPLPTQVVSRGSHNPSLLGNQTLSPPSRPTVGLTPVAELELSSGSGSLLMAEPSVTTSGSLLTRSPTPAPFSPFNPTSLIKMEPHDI
In short: as §1

ELK4 = target: T3, ELK4 (Homo sapiens, UniProt P28324-2 1-405); settings: protein: recombinant; tags: N-terminal GST; dsDNA, one strand shown
T3 sequence: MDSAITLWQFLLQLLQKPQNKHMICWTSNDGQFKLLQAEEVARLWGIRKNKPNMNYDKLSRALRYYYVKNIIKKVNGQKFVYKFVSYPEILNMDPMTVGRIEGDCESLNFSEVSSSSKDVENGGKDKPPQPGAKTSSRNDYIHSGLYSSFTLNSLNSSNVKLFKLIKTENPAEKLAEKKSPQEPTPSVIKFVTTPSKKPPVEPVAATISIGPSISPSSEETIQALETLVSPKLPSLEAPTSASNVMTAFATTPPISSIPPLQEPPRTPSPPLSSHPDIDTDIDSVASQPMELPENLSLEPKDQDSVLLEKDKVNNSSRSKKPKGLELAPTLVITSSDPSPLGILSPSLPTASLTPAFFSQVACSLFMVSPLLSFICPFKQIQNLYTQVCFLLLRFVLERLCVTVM
In short: as §1

CRX = CRX (Homo sapiens, UniProt O43186 1-299); settings: protein: recombinant; tags: N-terminal GST; dsDNA, one strand shown
Sequence of CRX (O43186 whole entry): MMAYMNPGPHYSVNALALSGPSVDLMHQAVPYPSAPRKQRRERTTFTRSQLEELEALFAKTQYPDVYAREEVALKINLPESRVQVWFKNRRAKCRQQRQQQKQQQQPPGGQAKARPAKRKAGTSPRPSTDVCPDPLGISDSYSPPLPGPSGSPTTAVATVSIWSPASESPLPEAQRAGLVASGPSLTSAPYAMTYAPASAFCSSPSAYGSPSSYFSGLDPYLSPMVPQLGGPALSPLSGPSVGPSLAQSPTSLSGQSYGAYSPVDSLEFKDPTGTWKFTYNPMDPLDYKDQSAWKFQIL
In short: as §1

ETV1 = ETV1 (Homo sapiens, UniProt P50549 1-477); settings: protein: recombinant; tags: N-terminal GST; dsDNA, one strand shown
Sequence of ETV1 (P50549 whole entry): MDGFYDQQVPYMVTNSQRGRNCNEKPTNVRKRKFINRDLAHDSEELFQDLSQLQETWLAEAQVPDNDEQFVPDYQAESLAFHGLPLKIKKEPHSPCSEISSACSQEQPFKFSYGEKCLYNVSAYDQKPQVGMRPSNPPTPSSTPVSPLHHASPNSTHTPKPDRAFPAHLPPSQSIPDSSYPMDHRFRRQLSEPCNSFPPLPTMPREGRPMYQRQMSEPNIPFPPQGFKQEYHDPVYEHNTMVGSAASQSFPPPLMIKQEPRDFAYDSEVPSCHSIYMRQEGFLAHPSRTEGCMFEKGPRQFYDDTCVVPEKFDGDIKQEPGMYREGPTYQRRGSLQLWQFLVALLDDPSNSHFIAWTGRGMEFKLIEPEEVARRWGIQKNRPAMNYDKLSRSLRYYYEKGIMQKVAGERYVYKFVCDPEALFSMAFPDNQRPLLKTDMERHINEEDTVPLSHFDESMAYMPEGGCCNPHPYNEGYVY
In short: as §1

ERF = target: T4, ERF (Homo sapiens, UniProt P50548 1-548); settings: protein: recombinant; tags: N-terminal GST; dsDNA, one strand shown
T4 sequence: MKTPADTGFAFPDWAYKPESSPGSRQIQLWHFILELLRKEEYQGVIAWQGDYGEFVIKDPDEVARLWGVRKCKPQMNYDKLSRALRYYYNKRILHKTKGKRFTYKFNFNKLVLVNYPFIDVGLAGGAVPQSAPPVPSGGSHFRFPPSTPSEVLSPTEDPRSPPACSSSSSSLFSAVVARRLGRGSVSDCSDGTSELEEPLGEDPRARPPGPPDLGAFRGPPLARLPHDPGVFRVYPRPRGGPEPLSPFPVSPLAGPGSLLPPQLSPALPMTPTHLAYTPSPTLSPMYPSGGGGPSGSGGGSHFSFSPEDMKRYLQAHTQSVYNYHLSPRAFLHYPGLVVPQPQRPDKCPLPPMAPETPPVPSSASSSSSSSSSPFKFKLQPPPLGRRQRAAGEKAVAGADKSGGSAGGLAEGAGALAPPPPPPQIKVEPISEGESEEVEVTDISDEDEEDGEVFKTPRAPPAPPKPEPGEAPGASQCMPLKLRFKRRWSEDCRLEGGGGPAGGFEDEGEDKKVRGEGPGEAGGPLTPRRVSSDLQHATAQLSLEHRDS
In short: as §1

ETV3L = target: T5, ETV3L (Homo sapiens, UniProt Q6ZN32 1-361); settings: protein: recombinant; tags: N-terminal GST; dsDNA, one strand shown
T5 sequence: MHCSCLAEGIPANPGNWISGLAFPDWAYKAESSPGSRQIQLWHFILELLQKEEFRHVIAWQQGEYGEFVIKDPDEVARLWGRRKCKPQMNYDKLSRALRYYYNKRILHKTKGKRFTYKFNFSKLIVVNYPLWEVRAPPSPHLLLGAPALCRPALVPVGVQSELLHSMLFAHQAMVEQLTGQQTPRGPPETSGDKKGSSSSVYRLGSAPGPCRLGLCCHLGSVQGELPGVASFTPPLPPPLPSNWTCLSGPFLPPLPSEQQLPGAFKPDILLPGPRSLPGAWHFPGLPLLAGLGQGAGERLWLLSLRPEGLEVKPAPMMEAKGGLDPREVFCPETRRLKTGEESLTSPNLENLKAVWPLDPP
In short: as §1

ETS2 = target: T6, ETS2 (Homo sapiens, UniProt P15036 1-469); settings: protein: recombinant; tags: N-terminal GST; dsDNA, one strand shown
T6 sequence: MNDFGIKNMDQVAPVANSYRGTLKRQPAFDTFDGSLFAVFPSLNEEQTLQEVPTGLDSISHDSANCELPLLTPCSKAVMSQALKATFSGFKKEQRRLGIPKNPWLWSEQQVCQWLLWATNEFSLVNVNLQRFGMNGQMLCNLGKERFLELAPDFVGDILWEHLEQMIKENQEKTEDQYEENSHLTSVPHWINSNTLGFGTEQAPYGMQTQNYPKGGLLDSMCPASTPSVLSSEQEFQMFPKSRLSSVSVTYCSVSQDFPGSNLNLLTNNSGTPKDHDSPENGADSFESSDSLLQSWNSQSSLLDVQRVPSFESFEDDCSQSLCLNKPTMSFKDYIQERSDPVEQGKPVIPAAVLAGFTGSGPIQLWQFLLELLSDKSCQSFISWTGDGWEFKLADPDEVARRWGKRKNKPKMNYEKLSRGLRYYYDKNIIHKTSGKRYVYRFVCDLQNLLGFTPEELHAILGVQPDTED
In short: as §1

ETV7 = target: T7, ETV7 (Homo sapiens, UniProt Q9Y603 1-341); settings: protein: recombinant; tags: N-terminal GST; dsDNA, one strand shown
T7 sequence: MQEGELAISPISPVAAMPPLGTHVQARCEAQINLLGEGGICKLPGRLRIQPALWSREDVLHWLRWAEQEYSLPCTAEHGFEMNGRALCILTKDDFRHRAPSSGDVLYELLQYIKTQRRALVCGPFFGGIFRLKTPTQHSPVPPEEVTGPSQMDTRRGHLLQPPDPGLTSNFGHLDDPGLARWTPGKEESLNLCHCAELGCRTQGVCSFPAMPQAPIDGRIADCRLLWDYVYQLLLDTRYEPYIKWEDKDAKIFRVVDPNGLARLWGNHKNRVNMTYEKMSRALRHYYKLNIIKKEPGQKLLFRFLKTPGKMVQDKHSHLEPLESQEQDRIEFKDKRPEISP
In short: as §1

ELF5 = target: T8, ELF5 (Homo sapiens, UniProt Q9UKW6-2 1-255); settings: protein: recombinant; tags: N-terminal GST; dsDNA, one strand shown
T8 sequence: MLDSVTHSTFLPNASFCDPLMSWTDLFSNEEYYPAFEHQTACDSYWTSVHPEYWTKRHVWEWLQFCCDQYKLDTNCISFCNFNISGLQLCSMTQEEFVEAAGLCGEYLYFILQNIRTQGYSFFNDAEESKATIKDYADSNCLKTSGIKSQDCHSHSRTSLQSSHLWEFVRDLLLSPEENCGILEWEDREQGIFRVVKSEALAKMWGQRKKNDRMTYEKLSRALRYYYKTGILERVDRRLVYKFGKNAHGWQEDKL
In short: as §1

ETV3 = target: T9, ETV3 (Homo sapiens, UniProt P41162-2 1-143); settings: protein: recombinant; tags: N-terminal GST; dsDNA, one strand shown
T9 sequence: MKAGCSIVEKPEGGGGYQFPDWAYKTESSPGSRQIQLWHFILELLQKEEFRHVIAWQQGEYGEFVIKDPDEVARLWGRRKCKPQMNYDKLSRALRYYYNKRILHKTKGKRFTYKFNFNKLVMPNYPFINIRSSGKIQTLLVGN
In short: as §1

ETV6 = ETV6 (Homo sapiens, UniProt P41212 1-452); settings: protein: recombinant; tags: N-terminal GST; dsDNA, one strand shown
Sequence of ETV6 (P41212 whole entry): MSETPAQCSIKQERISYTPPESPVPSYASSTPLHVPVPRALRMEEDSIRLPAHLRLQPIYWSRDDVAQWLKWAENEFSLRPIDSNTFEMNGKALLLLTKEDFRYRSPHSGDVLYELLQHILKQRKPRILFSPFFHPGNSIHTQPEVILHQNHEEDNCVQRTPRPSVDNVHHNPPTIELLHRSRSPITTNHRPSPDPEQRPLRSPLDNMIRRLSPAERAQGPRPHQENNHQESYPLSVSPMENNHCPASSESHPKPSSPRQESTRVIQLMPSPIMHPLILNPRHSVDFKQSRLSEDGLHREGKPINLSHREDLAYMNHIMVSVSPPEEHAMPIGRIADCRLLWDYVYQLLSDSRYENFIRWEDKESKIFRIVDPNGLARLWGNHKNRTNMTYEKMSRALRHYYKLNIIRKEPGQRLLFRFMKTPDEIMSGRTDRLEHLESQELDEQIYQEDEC
In short: as §1

ELF3 = target: T10, ELF3 (Homo sapiens, UniProt P78545 1-371); settings: protein: recombinant; tags: N-terminal GST; dsDNA, one strand shown
T10 sequence: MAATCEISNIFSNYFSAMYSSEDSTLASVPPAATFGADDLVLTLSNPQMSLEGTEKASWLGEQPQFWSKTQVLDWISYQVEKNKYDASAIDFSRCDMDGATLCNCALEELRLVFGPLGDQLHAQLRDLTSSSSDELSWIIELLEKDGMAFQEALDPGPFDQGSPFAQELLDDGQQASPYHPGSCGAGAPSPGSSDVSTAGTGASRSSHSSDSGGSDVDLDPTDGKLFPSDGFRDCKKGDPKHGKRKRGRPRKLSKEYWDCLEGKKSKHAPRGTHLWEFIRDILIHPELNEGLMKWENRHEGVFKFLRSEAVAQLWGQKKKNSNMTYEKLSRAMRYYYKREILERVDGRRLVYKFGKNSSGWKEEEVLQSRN
In short: as §1

SPDEF = target: T11, SPDEF (Homo sapiens, UniProt O95238 1-335); settings: protein: recombinant; tags: N-terminal GST; dsDNA, one strand shown
T11 sequence: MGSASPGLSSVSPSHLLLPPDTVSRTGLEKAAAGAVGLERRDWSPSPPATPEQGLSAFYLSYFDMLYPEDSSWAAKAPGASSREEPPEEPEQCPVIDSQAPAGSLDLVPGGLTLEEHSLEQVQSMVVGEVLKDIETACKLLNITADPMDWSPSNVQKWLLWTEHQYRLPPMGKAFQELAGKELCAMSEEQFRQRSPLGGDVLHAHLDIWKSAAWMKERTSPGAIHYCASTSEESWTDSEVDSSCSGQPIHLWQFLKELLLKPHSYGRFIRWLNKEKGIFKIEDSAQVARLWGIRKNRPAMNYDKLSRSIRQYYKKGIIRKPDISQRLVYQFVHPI
In short: as §1

Sequence	binding signal (FEV)	binding signal (ETV5)	binding signal (HSF1)	binding signal (SPIC)	binding signal (ELF4)	binding signal (ELK4)	binding signal (CRX)	binding signal (ETV1)	binding signal (ERF)	binding signal (ETV3L)	binding signal (ETS2)	binding signal (ETV7)	binding signal (ELF5)	binding signal (ETV3)	binding signal (ETV6)	binding signal (ELF3)	binding signal (SPDEF)
TGATCG	1.01 fold enrichment (6-mer frequency, TF over GST control)	1.03 fold enrichment (6-mer frequency, TF over GST control)	1.18 fold enrichment (6-mer frequency, TF over GST control)	1.11 fold enrichment (6-mer frequency, TF over GST control)	1.05 fold enrichment (6-mer frequency, TF over GST control)	1.13 fold enrichment (6-mer frequency, TF over GST control)	1.21 fold enrichment (6-mer frequency, TF over GST control)	1.09 fold enrichment (6-mer frequency, TF over GST control)	1.24 fold enrichment (6-mer frequency, TF over GST control)	1.09 fold enrichment (6-mer frequency, TF over GST control)	1.03 fold enrichment (6-mer frequency, TF over GST control)	1.03 fold enrichment (6-mer frequency, TF over GST control)	1.04 fold enrichment (6-mer frequency, TF over GST control)	1.11 fold enrichment (6-mer frequency, TF over GST control)	1.12 fold enrichment (6-mer frequency, TF over GST control)		
GGGCTT	1.24 fold enrichment (6-mer frequency, TF over GST control)	1.18 fold enrichment (6-mer frequency, TF over GST control)	1.46 fold enrichment (6-mer frequency, TF over GST control)	1.11 fold enrichment (6-mer frequency, TF over GST control)	1.08 fold enrichment (6-mer frequency, TF over GST control)	1.22 fold enrichment (6-mer frequency, TF over GST control)	1.77 fold enrichment (6-mer frequency, TF over GST control)	1.29 fold enrichment (6-mer frequency, TF over GST control)	1.19 fold enrichment (6-mer frequency, TF over GST control)	1.2 fold enrichment (6-mer frequency, TF over GST control)	1.22 fold enrichment (6-mer frequency, TF over GST control)	1.28 fold enrichment (6-mer frequency, TF over GST control)	1.16 fold enrichment (6-mer frequency, TF over GST control)	1.19 fold enrichment (6-mer frequency, TF over GST control)	1.2 fold enrichment (6-mer frequency, TF over GST control)	1.17 fold enrichment (6-mer frequency, TF over GST control)	1.11 fold enrichment (6-mer frequency, TF over GST control)
CTATCG	1.01 fold enrichment (6-mer frequency, TF over GST control)	1.06 fold enrichment (6-mer frequency, TF over GST control)	1.17 fold enrichment (6-mer frequency, TF over GST control)	1.04 fold enrichment (6-mer frequency, TF over GST control)	1.15 fold enrichment (6-mer frequency, TF over GST control)	1.09 fold enrichment (6-mer frequency, TF over GST control)	1.08 fold enrichment (6-mer frequency, TF over GST control)	1.13 fold enrichment (6-mer frequency, TF over GST control)	1.28 fold enrichment (6-mer frequency, TF over GST control)	1.07 fold enrichment (6-mer frequency, TF over GST control)	1.04 fold enrichment (6-mer frequency, TF over GST control)	1.19 fold enrichment (6-mer frequency, TF over GST control)		1.1 fold enrichment (6-mer frequency, TF over GST control)	1.07 fold enrichment (6-mer frequency, TF over GST control)	1.22 fold enrichment (6-mer frequency, TF over GST control)	1.04 fold enrichment (6-mer frequency, TF over GST control)
